# The list is not random: actives were taken first. Their share in the collection is about 3.9%.
# HSF1 activator: increases HSF-1 driven luciferase reporter signal; activation, % at 9 µM; NIH3T3-HGL HSF-1 luciferase reporter, MG132, 8 h; 100% = twice DMSO control signal; 300,000 compounds, 1.7% hits;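 active = mean replicate activation of at least 50% with a set share of replicates each reaching 50%; inconclusive = only one of those two conditions met; inactive = mean below 50% and too few replicates reaching it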;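 also: 0% = median of the neutral control wells and 100% = twice that signal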
# MITF act: MITF TRPM1 promoter activation in melanoma cells. SK-MEL-5 TRPM1-promoter luciferase, 24 h; % of positive control, neutral wells = 0. activation, % at 12.5 µM. 300,000 compounds, 0.75% hits. AID 588334;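 active = mean activation of at least 80% with every replicate also reaching 80%; inconclusive = mean reaches 80% but some replicate falls short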;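 also: 0% = neutral control wells and 100% = parthenolide positive control wells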
# HSF1 inh: HSF1 inhibition; 300,000 compounds, 0.77% hits; NIH3T3-HGL HSE-luciferase, MG132-induced, luminescence 8 h; active compounds read low; activity change, negative = inhibition, % at 7.5 µM (by protocol); AID 2098;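 active = more than half of replicate wells show activity change below -50%, luminescence cut by over half; inconclusive = some wells, but at most half, below -50%; inactive = no replicate well below -50%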;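 also: luciferase reports HSF-1 transcriptional activity via heat shock element; 0% = median of DMSO wells and -100% = zero luminescence signal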
# esBAF inh: blocks esBAF chromatin remodeling in mouse ES cells; AID 602393; reporter increase, % at 12.5 µM; 350,000 compounds, 2% hits; Bmi1-luciferase knock-in reporter, 24 h; 100% = twice the neutral-well signal; in the data active = activation above about 40%; inconclusive = no clear call, values can overlap the other calls;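 also: 0% = median of the plate's neutral control wells and 100% = double that signal; a rise in the Bmi1 reporter signal indicates esBAF inhibition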
# Wnt bcat act: activates Wnt/beta-catenin signaling in a reporter cell assay | 300,000 compounds, 1.2% hits | activation, % at 9.35 µM | activator, plate reader | AID 743398; in the data active = activation above about 30%, passing the limit was not always enough; inconclusive = no clear call, values can overlap the other calls;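 also: 0% = neutral control wells and 100% = positive control wells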
# Numbers without * were called inactive; i = inactive; ? = inconclusive; · = no result shown.
SMILES,HSF1 activator,MITF act,HSF1 inh,esBAF inh,Wnt bcat act
O=C(Nc1nc2ccccc2n1Cc1ccc(Cl)cc1)c1ccco1,29,-18,9,·,·
C[C@H]1CN([C@@H](C)CO)C(=O)c2cc(NS(=O)(=O)c3cccs3)ccc2O[C@@H]1CN(C)CC1CCCCC1,·,·,·,0,·
COC(=O)c1cccc(CN2C(=O)C(C)Sc3ccc(C)cc32)c1 (configuration not stated),·,·,·,17,0
CC(=O)N(C)C[C@@H]1Oc2cc(C#CC3CC3)ccc2S(=O)(=O)N([C@@H](C)CO)C[C@H]1C,·,·,·,-5,·
COc1ccc(S(=O)(=O)N2Cc3ccccc3CC2C(=O)Nc2ccc3c(c2)OCO3)cc1 (configuration not stated),-19,41,5,59*,4
CCN(CC)C(=O)c1cc(-c2ccc(Br)cc2)on1,58*,?,25,75*,·
Clc1ccc(OCCn2cnc3ccccc32)c(Cl)c1,29,73,21,71*,·
O=c1[nH]cnc2sc(-c3ccccc3)cc12,-1,49,10,49*,11
COc1ccc(C(=O)CC(c2ccccc2)S(=O)(=O)c2ccc(C)cc2)cc1 (configuration not stated),2,·,-4,·,·
O=C(Nc1ccc(N2CCCC2)c(Cl)c1)c1cccc(-c2cc3ccccc3oc2=O)c1,18,10,6,·,1
CN1CCN(C(=O)C[C@@H]2CC[C@@H]3[C@H](COC[C@@H](O)CN3CC3CCOCC3)O2)CC1,·,·,·,5,·
C[C@H]1CN([C@@H](C)CO)C(=O)c2cc(NS(=O)(=O)c3cn(C)cn3)ccc2O[C@H]1CN(C)C(=O)Nc1ccc2c(c1)OCO2,·,·,·,-5,·
C(=N\Nc1nc(-c2ccccc2)cs1)/c1ccco1,19,97*,8,·,·
O=C(C[C@@H]1C=C[C@@H](NS(=O)(=O)c2ccccc2)[C@H](CO)O1)NCc1ccc(Cl)c(Cl)c1,·,·,·,4,·
COc1cc(NS(=O)(=O)c2ccc(NC(=O)/C=C/C(=O)O)cc2)nc(OC)n1,-75,6,-72*,1,0
CCN=c1scc(-c2ccco2)n1/N=C/c1ccc(O)cc1,20,·,2,33,·
O=C(c1ccco1)N(Cc1cccc([N+](=O)[O-])c1)c1ccc(Br)cc1,14,-8,8,·,-1
O=C(O)c1ccccc1-c1nc2ccccc2[nH]1,60*,14,21,34,4
C[C@@H]1CN([C@@H](C)CO)S(=O)(=O)c2ccc(C#CC3CC3)cc2O[C@@H]1CN(C)CC1CC1,·,·,·,13,·
CCCC(=O)Nc1ccc2c(c1)C(=O)N(C)[C@H]1CC[C@H](CC(=O)Nc3ccccc3)O[C@@H]1CO2,·,·,·,-6,·
C[C@H]1CCCCO[C@H](CN(C)Cc2ccc(C(F)(F)F)cc2)[C@@H](C)CN([C@@H](C)CO)C(=O)c2cc(NS(=O)(=O)c3ccc(Cl)cc3)ccc2O1,·,·,·,-8,·
CCOc1ccc(S(=O)(=O)NNC(=S)Nc2ccc(Br)cc2)cc1,113*,4,87,·,8
COc1ccc(NC(=O)N[C@@H]2CC[C@H](CCNS(=O)(=O)c3cccc(Cl)c3)O[C@@H]2CO)cc1,·,·,·,-4,·
O=C(N/N=C/c1cn(-c2ccccc2)nc1-c1ccccc1)c1ccco1,16,50,-1,44*,·
O=C(Nc1cc(Br)ccc1O)c1cc(-c2ccc3c(c2)OCO3)on1,-2,45,-2,46*,7
SMILES,HSF1 activator,MITF act,HSF1 inh,esBAF inh,Wnt bcat act
Cc1ccc(C(=O)O/N=C(\N)Cc2cccc3ccccc23)cc1,64*,-7,17,2,0
CCCn1c(NCc2cccc(OC)c2OC)nc2ccccc21,-2,·,8,29,1
CCOC(=O)N=Nc1c2ccccc2c2nc3no[nH]c3nc12,-95,-103,-95*,·,-1
O=C(Nc1ccccc1F)c1cnccn1,-11,15,-15,10,2
N#CCc1nc2ccccc2c(=O)[nH]1,65*,-5,38,4,2
CS(=O)(=O)c1ncc(Cl)c(C(=O)Nc2ccc(N3CCOCC3)cc2)n1,100*,-90,46,·,·
CCCCSc1ncnc2c1ncn2C1CCCCO1 (configuration not stated),·,90*,·,16,52*
C[C@H]1CCCCO[C@H](CN(C)C(=O)NC2CCCCC2)[C@@H](C)CN([C@@H](C)CO)C(=O)c2cc(NC(=O)NC3CCCCC3)ccc2O1,·,·,·,3,·
Cc1[nH]c2ccccc2c1C(=O)C(C)OC(=O)c1ccc([N+](=O)[O-])o1 (configuration not stated),36,-46,19,-4,-2
CCOC(=O)CSc1nc2cc3c(cc2cc1C#N)OCCO3,-33,61,-33,·,8
COCC(=O)Nc1ccc2c(c1)OC[C@H](C)N(C(=O)c1ccccc1)C[C@@H](C)[C@H](OC)CN(C)C2=O,·,·,·,-4,·
O=C(O)COc1ccc(/C=N/NC(=O)c2ccccc2Br)cc1,-74,-5,-67*,8,·
Cc1cc(C)cc(NCc2cc(=O)oc3cc(C)c(O)cc23)c1,-9,-5,-2,-3,0
Cc1c(C#N)c(O)n(CCO)c(=O)c1N=Nc1ccc2c(c1)COC2=O,67*,-61,67,·,3
COCC(=O)N(C)C[C@@H]1Oc2ncc(C3=CCCC3)cc2C(=O)N([C@H](C)CO)C[C@@H]1C,·,·,·,3,·
COc1ccc(CNC(=O)C2CCCN(S(=O)(=O)c3ccc4c(c3)C(C)(C)C(=O)N4C)C2)cc1 (configuration not stated),-4,-12,1,0,-1
Nc1ccc(Nc2nc(-c3cc4ccccc4oc3=O)cs2)cc1,39,12,9,81*,3
N#Cc1ccccc1OCC(=O)NC(=O)NCc1ccco1,·,116*,·,·,19
COc1ccc(-n2cc(C(=O)c3ccccc3O)cn2)cc1,-53,10,-51*,·,-2
C[C@H]1CCCCO[C@H](CN(C)C(=O)CCCN(C)C)[C@@H](C)CN([C@@H](C)CO)C(=O)c2cc(NS(=O)(=O)c3ccc(F)cc3)ccc2O1,·,·,·,10,·
c1ccc(Cn2nnnc2C(c2cccs2)N2CCc3ccccc3C2)cc1 (configuration not stated),177*,-1,135,7,·
CC(C)c1ccc(NC(=O)c2snc3ccc(Cl)cc23)cc1,-12,120*,9,?,22
O=C(O)c1cc(/C=C/c2ccc(N3CCOCC3)cc2)nc2ccccc12,·,6,·,·,3
CC(C)OC(=O)N(C)C[C@@H]1OCc2ccccc2-c2c(n(C)c3ccccc23)C(=O)N([C@H](C)CO)C[C@@H]1C,·,·,·,5,·
Cc1noc(C)c1NC(=O)N(C)C[C@H]1Oc2c(NC(=O)NC3CCCCC3)cccc2C(=O)N([C@H](C)CO)C[C@H]1C,·,·,·,-2,·
SMILES,HSF1 activator,MITF act,HSF1 inh,esBAF inh,Wnt bcat act
N#Cc1ccccc1NC(=O)COc1ccc2c(c1)OCO2,88*,120*,41,67*,18
CC1=C(C(=O)Nc2ccccn2)C(c2ccc(Cl)cc2)NC(=S)N1 (configuration not stated),64*,38,25,44*,2
Nc1c(C(=O)Nc2ccccc2)sc2nc(-c3cccnc3)ccc12,-4,·,-5,·,8
O=C(CSc1nnc(CNc2ccc(Cl)cc2)n1Cc1ccccc1)NCc1ccco1,63*,·,40,-3,-2
CN1C(=O)c2cc(NC(=O)C3CC3)ccc2OC[C@@H]2O[C@H](CC(=O)NC3CCC3)CC[C@@H]21,·,·,·,5,·
C[C@@H]1CN([C@@H](C)CO)C(=O)c2cc(NC(=O)NC3CCCCC3)ccc2O[C@@H]1CN(C)C(=O)NC1CCCCC1,·,·,·,4,·
O=C(O)CCc1nc2ccccc2c(=O)[nH]1,4,7,-9,-5,0
CCOc1ccc(C)cc1S(=O)(=O)NC1CCCCC1,61*,·,22,-2,-7
CCCCSc1nnc(-c2ccc(OC)cc2)n1C,19,47,4,56*,·
Nc1ccc(OCc2ccccc2)cc1[N+](=O)[O-],·,16,·,44*,14

# Source: PubChem
